An excerpt weighted towards active compounds, which were near 2.8% of everything screened.
D3 ag – agonists of human D3 dopamine receptor; AID 652048; 0.58% of 410,000 active; P35462; D3R DiscoveRx beta-arrestin cells, luminescence, 90 min; max activation, %; in the data active = max activation above about 30%
Target sequence (P35462 whole entry, looked up): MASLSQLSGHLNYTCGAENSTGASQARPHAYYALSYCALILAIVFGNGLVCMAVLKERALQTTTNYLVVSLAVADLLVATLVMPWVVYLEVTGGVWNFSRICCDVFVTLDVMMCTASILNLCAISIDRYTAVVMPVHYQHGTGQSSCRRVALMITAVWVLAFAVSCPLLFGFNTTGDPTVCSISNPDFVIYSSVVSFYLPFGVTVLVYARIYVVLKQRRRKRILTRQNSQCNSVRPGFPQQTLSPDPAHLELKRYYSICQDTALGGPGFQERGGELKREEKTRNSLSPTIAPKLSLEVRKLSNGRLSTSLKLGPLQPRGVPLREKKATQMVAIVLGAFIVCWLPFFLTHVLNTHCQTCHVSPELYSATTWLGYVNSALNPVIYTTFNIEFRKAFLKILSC
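Agonist-mode cell screen: cells plated at 1500/well and incubated overnight at 37 °C, then exposed to library compounds for 90 min at 37 °C. Detection reagent was added for 30–60 min at room temperature, and luminescence was read.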
Giardia kill – Giardia lamblia killing; Giardia lamblia trophozoite viability; activity change, % at 7.66 µM, hits read low; 0.15% of 340,000 active; in the data active = activity change below about -80%; inconclusive = between about -30% and that limit;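 also: parasites exposed to compound for two days anaerobically before the ATP read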
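Anaerobic 48 hrs incubation at 37 deg C of 100 trophozoites/well with test compounds; ATPLite 1-Step luminescence, 15-30 min RT, reports cellular ATP as viability.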
D3 antag – D3 dopamine receptor (human) antagonism; P35462; D3R cells, DiscoveRx beta-arrestin luminescence, antagonist mode; hits give low values; max response, negative = inhibition, %; 2.5% of 360,000 active; AID 652054; in the data active = max response below about -50%; inconclusive = no clear call, values can overlap the other calls
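Cells plated overnight at 1500 cells/well, then exposed to library compounds with dopamine controls for 90 minutes at 37 degrees C. DiscoveRx reagent added for 30–60 minutes at room temperature; luminescence read, quantitative HTS format.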
B2AR arrestin – beta2AR (human) beta-arrestin recruitment activity; P07550; beta-arrestin recruitment to beta2AR, cell-based reporter; Potency, µM (series often up to 46.1 µM), most hits filed as activators; 0.02% of 330,000 active; AID 492947; active = well fitted activation curve with a large enough effect; inconclusive = small, poorly fitted or top-dose-only effect; also: nearly all actives have a fitted effect of over 65% in size
Each line names hits and unclear results; the compound was inactive in the other large screens.

COC(=O)Cc1c(C)c2cc3c(c(C)c2oc1=O)OCN(CCc1ccc(F)cc1)C3	none (no result: Giardia kill, D3 antag, B2AR arrestin)
Cc1[nH]n(-c2ccccc2)c(=O)c1-c1ccccc1	D3 antag inconclusive
O=C(Cn1cc(COc2ccccc2[N+](=O)[O-])nn1)c1ccc(O)cc1	D3 ag 37 (no result: B2AR arrestin)
N#Cc1ccccc1OCc1cn(CC(=O)c2ccc(O)cc2)nn1	D3 antag -73 (no result: B2AR arrestin)
CCN1CCN(C(=O)c2ccc3c(c2)N(Cc2ccccc2)C(=O)c2ccccc2S3=O)CC1 (stereo not drawn)	D3 antag -56
Cc1nnc(NC(=O)c2sc3ccccc3c2Cl)s1	Giardia kill -84, D3 antag -73
O=C1C=CC2(O[C@H](c3ccccc3)[C@@H](c3ccccc3)O2)[C@H](Sc2ccccc2O)C1	D3 antag -118 (no result: B2AR arrestin)
CCOc1ccccc1NC(=O)c1nnn(CC(=O)Nc2ccc(OC)c(OC)c2)c1N	none (no result: Giardia kill, D3 antag, B2AR arrestin)
CC1CC(C)CN(CCCNC(=O)c2ccc3c(c2)N(Cc2ccccc2)C(=O)c2ccccc2S3=O)C1 (stereo not drawn)	D3 antag -72
Cn1c(NCc2ccncc2)nc2cc(-c3ccsc3)sc2c1=O	none (no result: Giardia kill, B2AR arrestin)
CCn1c(=O)cc(SCC(=O)N2CCC(C)CC2)c2ccccc21	none
CCOc1ccc(CCn2c(-c3ccco3)nc3ccccc3c2=O)cc1OCC	D3 ag 35.9
CCOCCCN(C)C1CCN(C(=O)c2oc3ccccc3c2NC(=O)Cc2ccc(F)cc2)CC1	D3 antag -71
COc1ccc(C2C=C3CNS(=O)(=O)C3CC2OC(=O)c2cccs2)cc1 (stereo not drawn)	none (no result: D3 ag, D3 antag, B2AR arrestin)
O=P(O)(O)OCC(O)CO (stereo not drawn)	none (no result: Giardia kill, D3 antag, B2AR arrestin)
CCOC(=O)C(CC)n1nc(C)c2c(C)n(-c3ccc(C)cc3)nc2c1=O (stereo not drawn)	none (no result: Giardia kill, D3 antag, B2AR arrestin)
CCc1ccc2[nH]c3nc(SCC(=O)NNC(=O)c4ccc(C(C)(C)C)cc4)nnc3c2c1	D3 ag 39.4
CC(C)C[C@H]1CNC(=S)N1C[C@H]1CCCN1C[C@H](Cc1ccccc1)N1C[C@H](Cc2ccc(O)cc2)N(CC2CCCCCC2)C1=S	none (no result: Giardia kill, B2AR arrestin)
Cc1ccc(-n2ncc3c(N4CCCC4)ncnc32)c(C)c1	D3 antag inconclusive
CCc1ccc(C2c3[nH]c4ccccc4c3CCN2C(=O)CNC(N)=O)cc1 (stereo not drawn)	none
CC(=O)Nc1ccc(S(=O)(=O)NCc2csc(C)n2)cc1	none
Cc1cccc(N=C2NC(=O)/C(=C3/C(=O)N(C)c4ccccc43)S2)c1C	D3 antag -93
CC1(c2ccccc2)OC(C(=O)O)=CC1=O (stereo not drawn)	none (no result: Giardia kill, D3 antag, B2AR arrestin)
CCOC(=O)Cc1csc(NC(=O)c2ccc(S(=O)(=O)N3CCCCC3)cc2)n1	D3 ag 36
CCC(Oc1ccccc1-c1nnc(-c2ccccc2)o1)C(=O)Nc1ccc(C(C)=O)cc1 (stereo not drawn)	none (no result: Giardia kill, D3 antag, B2AR arrestin)
Cc1ccc(C)c(NC(=O)CSc2nc(=O)n(Cc3ccncc3)c3c2CCC3)c1	none (no result: Giardia kill, D3 antag, B2AR arrestin)
Cc1cc2c(Nc3ccccc3)ncnc2s1	D3 antag -61
CC(=O)Nc1ccc(NC(=O)C2(C)Cc3c(-c4ccccc4)ccnc3O2)cc1 (stereo not drawn)	D3 antag -112.5 (no result: Giardia kill, B2AR arrestin)
Cc1ccc(-n2nc(C(=O)N(C)c3ccc(C)c(C)c3)c3c4ccccc4n(C)c3c2=O)cc1	none (no result: Giardia kill, D3 antag, B2AR arrestin)
O=C(CCN1CCN(c2ccccc2F)CC1)Nc1ccccc1F	D3 ag 32
CCc1ccccc1N(CC)C(=O)Cn1nc(Cc2ccncc2)c2ccccc2c1=O	none (no result: Giardia kill, D3 antag, B2AR arrestin)
CCOC(=O)N1CCN(C(=O)Cc2ccc(C)cc2)CC1	D3 antag -58
c1ccc(CCNCC2COc3ccccc3O2)cc1 (stereo not drawn)	D3 antag -85
Cc1ccccc1/C=N/Nc1nc2ccccc2[nH]1	none
COc1cc2c(cc1OC)CN(Cc1cccs1)CC2	D3 antag -54
CNC(=O)C1CCC(Cn2c(=O)[nH]c3ccsc3c2=O)CC1 (stereo not drawn)	none (no result: Giardia kill, D3 antag, B2AR arrestin)
COc1cc2c(cc1OC)CN(Cc1ccc(OC)c(C)c1OC)CC2	D3 antag -77
CCCCCCOC(=O)C(C#N)c1nc2ccccc2nc1N1CCN(CC)CC1 (stereo not drawn)	D3 antag -59
COc1cc2c(cc1OC)CN(Cc1ccc(C)cc1)CC2	D3 antag -80
N#Cc1c(C(F)(F)F)cc(-c2cccs2)nc1SCc1ccccc1F	none (no result: Giardia kill, D3 antag, B2AR arrestin)
CCCNC(=O)CCC(NS(=O)(=O)c1ccc(C)cc1)C(=O)NCCC (stereo not drawn)	D3 antag -56
O=C(CSc1nc2ccccc2[nH]1)N1CCCCC1	D3 antag -96
COc1ccc(NCc2cc3cc4c(cc3n(CC(=O)Nc3cc(C)ccc3C)c2=O)OCCO4)cc1	none (no result: Giardia kill, D3 antag, B2AR arrestin)
Cc1ccc(N2CC(C(=O)Nc3ncc([N+](=O)[O-])s3)CC2=O)cc1 (stereo not drawn)	Giardia kill -85.3
O=C(NC(=S)Nc1ccccc1)c1cc(-c2ccccc2)nc2ccccc12	D3 antag -125
CCOc1ccc(-c2nnc(NC(=O)C3CCCC3)o2)cc1	D3 antag -105
CC1CCC(NC(=O)Cn2c(=O)oc3ccccc32)CC1 (stereo not drawn)	D3 antag -51
O=S(=O)(c1cccc2ccccc12)N1CCN(c2ccc(Cl)c(Cl)c2)CC1	D3 ag 71 (no result: Giardia kill, D3 antag, B2AR arrestin)
COc1cc(/C=C2\SC(=O)NC2=O)ccc1Oc1ccc([N+](=O)[O-])cc1[N+](=O)[O-]	none
O=C(NCCc1ccc(Cl)cc1)C1CCC(CNc2nc(=S)[nH]c3ccccc23)CC1 (stereo not drawn)	none
O=C(NCCN1CCC(n2c(=O)[nH]c3ccccc32)CC1)c1cccc(F)c1	D3 antag -104.7 (no result: Giardia kill, B2AR arrestin)
COc1ccccc1C(NC(=O)C1CCN(CCOc2ccc(Cl)cc2Cl)CC1)c1ccccn1 (stereo not drawn)	D3 antag inconclusive (no result: Giardia kill, B2AR arrestin)
COc1ccc(N=Cc2cc(Cc3ccccc3Cl)cc([N+](=O)[O-])c2O)cc1OC	D3 antag -96
c1ccc(COCCN2CCN(CCOCc3ccccc3)CC2)cc1	D3 antag -69.0
Oc1ccc(CN2CCCc3ccccc32)c2cccnc12	none
COc1cc(/C=N/NC(=O)c2cc(-c3cccc(OC(C)C)c3)nc3ccccc23)ccc1O	D3 ag 73 (no result: B2AR arrestin)
Cc1ccc(SCc2nc(-c3ccc(C(=O)NCC(C)c4ccccc4)cc3)oc2C)cc1 (stereo not drawn)	none (no result: Giardia kill, D3 antag, B2AR arrestin)
Cn1c2ccc(F)cc2c2nnc(SCC(=O)Nc3cccc(O)c3)nc21	D3 ag 34
CCCCn1nc2cc(C(=O)NCC34CC5CC(CC(C5)C3)C4)ccc2c1OCC	D3 antag -79
CC(NC(=O)CCNC(=O)c1ccccc1Cl)c1ccc(-n2ccnc2)cc1 (stereo not drawn)	D3 antag -59
COc1cccc(C(=O)C2CCCN(Cc3cn[nH]c3C3CCCCC3)C2)c1 (stereo not drawn)	D3 antag -86.3
COc1cc2cc(CNc3ccccc3)c(=O)n(CC(=O)Nc3cccc(Cl)c3C)c2cc1OC	none (no result: Giardia kill, D3 antag, B2AR arrestin)
Cc1ccc(N2CCN(S(=O)(=O)c3ccc(F)c(C)c3)CC2)c(C)c1	D3 antag -51
